Among the data in PubChem BioAssay (NCI) are growth values, retold here.

Molecules are shown by their SMILES. About 83,000 compounds went through this panel and 20% of them were active in at least one assay; those are over-represented in the sample as a whole.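 In brief: 96-well plates, 48 h treatment, single concentration, percent growth endpoint.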 Active and inactive are the calls of the source. Rule for the calls: active = growth percent below 10; inactive = the rest.

In this experiment the test system is HL-60(TB) leukemia. The experiment can be described thus: NCI-60 one-dose screen, 48 h (100 = growth as untreated, 0 = no growth, -100 = all killed). Conditions: 10 µM unless noted.
On to `c1ccc2c(Nc3cccc4ccccc34)cccc2c1`, for which the growth was 18.9% (inactive).

`CCNC(=O)Oc1ccc(/C(=C(\C)c2ccc(Cl)cc2)c2ccc(OCCN3CCCCC3)cc2)cc1`: the growth was 16.8% (inactive). The same measure for `OC(c1cc2cc(Cl)c(Cl)cc2c2cc(C(F)(F)F)ccc12)C1CCCCN1` (stereo not given): -21% (active). The same measure for `N#C/C(=C\c1cn(Cc2ccccc2)c2ccccc12)C(=O)Nc1ncc(Cc2ccccc2Cl)s1`: 93.1% (inactive).

`CCCCNc1ccc2c3c1cccc3c(=O)n1c3ccccc3nc21`: the growth was 63.4% (inactive).

On to `COc1ccc(-c2cc(NC(=O)Nc3ccc4ncsc4c3)no2)cc1`, for which the growth is 90.8% (inactive).

Consider `COc1ccc(C2[C@@H](c3ccccc3)C(=O)N2c2cc(OC)c(OC)c(OC)c2)cc1F` (stereo not given in full), for which the growth was -50.3% (active). Under `NC(N)=N/N=C/c1ccc([N+](=O)[O-])o1` stands 76.1% (inactive).

As to `COc1ccccc1NC(=O)OCC12COCN1COC2`, the growth is 102% (inactive). Under `CS(=O)(=O)Nc1cc(-c2ccc3ncnc(Nc4ccc5c(cnn5Cc5ccc(F)cc5)c4)c3c2)cnc1Cl` stands 23% (inactive); under `C[C@]12CCc3c(ccc4cc(O)ccc34)[C@@H]1CC[C@H]2O`, 86.7% (inactive); under `O=C(CCl)N(c1ccccc1)c1ccccc1`, 101% (inactive).

As to `COC(=O)CCC/C=C\C[C@H]1C=CC(=O)/C1=C/C[C@@H](O)CCc1cccc(C(F)(F)F)c1`, the growth was -18.2% (active). Under `Cc1nc(-c2ccccc2)cc2c(O)c(C(=O)N/N=C/c3ccc(N(C)C)cc3)[nH]c(=O)c12` stands 116% (inactive); under `Cc1cccc(Oc2ccc(Nc3ncnc4ccc(NC(=O)CNCCO)cc34)cc2Cl)c1`, -26.1% (active). Take `CCN1CCN(c2nc(NNC(=O)c3ccc(OC)cc3)nc(N3CCN(C(c4ccccc4)c4ccccc4)CC3)n2)CC1`: the growth is 18.7% (inactive). On to `O=C(/C=C/c1ccccc1)CC(c1ccccc1)N1CCOCC1` (stereo not given), for which the growth is 70.7% (inactive). The same measure for `Cc1ccc(/C=N/NC(=O)CSc2nc3ccccc3c(=O)n2Cc2ccc(S(N)(=O)=O)cc2)cc1`: 97.8% (inactive); for `CC(=O)c1nn(-c2ccccc2)c(=Nc2ccccc2)cc1C`: 106% (inactive). In the case of `O=c1[nH]c(N2CCOCC2)nc2scc(-c3ccccc3)c12`, the growth is 103% (inactive).

Turning to `CCOC(=O)c1c(C)nc2ccccc2c1/C=C/c1ccccc1`, the growth is 81.8% (inactive). For the molecule `O=C(Nc1ccc(Nc2ccncc2)cc1)c1ccc(Nc2ccnc3ccc([N+](=O)[O-])cc23)cc1`, the growth is 79.9% (inactive). Take `CCCCCN(CCCCC)CCCCCCCCN1CCCc2ccccc21`: the growth was -14.2% (active).

For `O=C(c1ccccc1)c1ccc(C2CCCCC2)cc1`, the growth is 101% (inactive). For `CCOC(=O)c1nc(Nc2cc(C)[nH]n2)c2ccccc2n1`, the growth was 106% (inactive).
